Test [1] can be described thus: optical density shifts of acrAB sulA E. coli – strain DRC41, OD650, 48 h, E. coli filamentation inducer project, primary screen (AID 1152).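 Further: E. coli MC1000 strain DRC41 lacking acrAB efflux pump and sulA.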 The settings on record: higher = more signal, called active from +8 up or from −8 down.
A short description of test [2]: probe aLefty1 binding on compound microarray – biochemical, small-molecule microarray, 635/667 nm fluorescence, primary screen (AID 1153).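 Further: score merges spot fluorescence with signal-to-noise ratio from the scanned slide images.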 The note with it: higher = more signal.
Test [3] in a line: plasmodial surface anion channel blockers, osmotic lysis – cell-based, P. falciparum Indochina, OD700, 1 h, primary screen (AID 1154). The note with it: P. falciparum Indochina infected RBC osmotic lysis, higher = more signal, called active from +8 up or from −8 down.
Test [4] can be described thus: plasmodial surface anion channel blockers, osmotic lysis – cell-based, P. falciparum Indochina, OD700, 2 h, primary screen (AID 1155).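 Further: lysis reports solute entry through the parasite surface anion channel PSAC.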 The note with it: P. falciparum Indochina infected erythrocytes, higher = more signal, called active from +8 up or from −8 down.
Test [5] can be described thus: changes in parasitized red cell lysis, either direction – P. falciparum Indochina, OD700, 3 h, PSAC antagonist project, primary screen (AID 1156). The settings on record: P. falciparum-infected erythrocytes, osmotic lysis, higher = more signal, called active from +8 up or from −8 down.
The nature of test [6]: plasmodial surface anion channel blockers, osmotic lysis – cell-based, P. falciparum Indochina, OD700, 18 h, primary screen (AID 1157). The note with it: P. falciparum Indochina infected erythrocytes, osmotic lysis OD700, 18 h; higher = more signal, called active from +8 up or from −8 down.
Test [7] is described as follows: S6 kinase pathway phospho-S6 level changes – cell-based, A549, cytoblot, luminescence, serum-stimulated, primary screen (AID 1158).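 Further: serum-stimulated A549 lung adenocarcinoma cells; signal is phosphorylated S6 detected by cytoblot immunostaining with HRP secondary.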 The note with it: 5 h, higher = more signal.
The target of test [8] is NADPH oxidase 2 (Homo sapiens) (UniProt P04839). Description: compounds shifting NOX2 Amplex Red fluorescence – cell-based, HEK293-NOX2, PMA-stimulated, NOX inhibitor project, primary screen (AID 1159). Further: test concentration not given here. The note with it: 45 min, higher = more signal, called active from +8 up or from −8 down.
Chain of NADPH oxidase 2 (Homo sapiens) (P04839 whole entry, looked up): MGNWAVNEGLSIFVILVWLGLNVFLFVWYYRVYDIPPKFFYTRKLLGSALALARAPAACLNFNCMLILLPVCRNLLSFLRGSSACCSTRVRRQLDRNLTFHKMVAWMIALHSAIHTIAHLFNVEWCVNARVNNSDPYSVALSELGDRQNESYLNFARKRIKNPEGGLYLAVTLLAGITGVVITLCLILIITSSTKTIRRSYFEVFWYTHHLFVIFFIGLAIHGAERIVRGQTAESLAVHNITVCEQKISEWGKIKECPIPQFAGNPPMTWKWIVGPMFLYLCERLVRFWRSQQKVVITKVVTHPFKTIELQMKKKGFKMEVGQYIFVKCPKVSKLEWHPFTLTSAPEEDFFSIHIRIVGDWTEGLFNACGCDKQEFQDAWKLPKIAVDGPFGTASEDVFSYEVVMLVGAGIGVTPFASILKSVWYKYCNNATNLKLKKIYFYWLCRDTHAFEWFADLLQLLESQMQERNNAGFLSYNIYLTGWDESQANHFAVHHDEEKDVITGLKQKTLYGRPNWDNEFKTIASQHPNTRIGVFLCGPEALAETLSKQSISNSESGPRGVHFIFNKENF
Test [9] concerns the target NADPH oxidase 4 (Homo sapiens) (UniProt Q9NPH5). Description: compounds shifting NOX4 Amplex Red fluorescence – cell-based, HEK293-NOX4, tetracycline-induced, NOX inhibitor project, primary screen (AID 1160). The note with it: HEK293-NOX4, Amplex Red H2O2 fluorescence, 45 min; higher = more signal, called active from +8 up or from −8 down.
The target in test [10] is NADPH oxidase 5 (Homo sapiens) (UniProt Q96PH1). Description: compounds shifting NOX5 Amplex Red fluorescence – cell-based, HEK293-NOX5, NOX inhibitor project, primary screen (AID 1161). The settings on record: HEK293-NOX5, ionomycin, 45 min, higher = more signal.
Chain of NADPH oxidase 5 (Homo sapiens) (Q96PH1 whole entry, looked up): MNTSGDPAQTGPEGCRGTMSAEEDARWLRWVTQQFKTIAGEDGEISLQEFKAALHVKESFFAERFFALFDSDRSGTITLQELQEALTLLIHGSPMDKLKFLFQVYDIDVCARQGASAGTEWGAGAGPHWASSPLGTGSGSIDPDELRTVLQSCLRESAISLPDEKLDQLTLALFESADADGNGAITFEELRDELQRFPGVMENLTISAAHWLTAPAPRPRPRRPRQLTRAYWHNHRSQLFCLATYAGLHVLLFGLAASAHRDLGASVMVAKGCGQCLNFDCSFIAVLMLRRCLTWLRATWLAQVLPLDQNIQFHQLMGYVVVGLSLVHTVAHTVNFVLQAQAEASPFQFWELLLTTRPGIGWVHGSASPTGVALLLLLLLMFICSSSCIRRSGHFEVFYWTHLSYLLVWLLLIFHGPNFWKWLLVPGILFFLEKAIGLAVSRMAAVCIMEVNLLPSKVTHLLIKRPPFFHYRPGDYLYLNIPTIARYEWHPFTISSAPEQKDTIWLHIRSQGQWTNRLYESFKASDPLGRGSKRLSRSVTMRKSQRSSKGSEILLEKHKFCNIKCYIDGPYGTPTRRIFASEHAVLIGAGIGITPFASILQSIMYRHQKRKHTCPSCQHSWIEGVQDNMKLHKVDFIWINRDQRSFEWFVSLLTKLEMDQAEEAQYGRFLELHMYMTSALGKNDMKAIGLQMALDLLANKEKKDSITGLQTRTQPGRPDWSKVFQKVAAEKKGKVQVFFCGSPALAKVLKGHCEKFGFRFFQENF
The nature of test [11]: compound effects on lung adenocarcinoma cell viability – A549, calcein-AM fluorescence, 48 h, basal, profiling panel (AID 1162). Further: test concentration not given here. The note with it: higher = more signal.
Test [12] is described as follows: compound effects on differentiated 3T3-L1 adipocyte viability – cell-based, 3T3-L1 adipocytes, calcein-AM fluorescence, 48 h, basal, profiling panel (AID 1163). Further: test concentration not given here. The settings on record: 3T3-L1 adipocytes viability, higher = more signal.
A short description of test [13]: compound effects on hepatocellular carcinoma cell viability – HepG2, calcein-AM fluorescence, 48 h, basal, profiling panel (AID 1164). Further: test concentration not given here. The settings on record: higher = more signal.
A short description of test [14]: compound effects on multiple myeloma cell viability – MM1S, calcein-AM fluorescence, 48 h, basal, profiling panel (AID 1165).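 Further: viability of MM1S multiple myeloma cells under basal unstimulated conditions; test concentration not given here.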 The settings on record: higher = more signal.
Test [15] can be described thus: calcein-AM signal in unstimulated myeloma cells – cell-based, calcein-AM fluorescence, 48 h, PK04 Diversity Set, profiling panel (AID 1166).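 Further: cells grown under basal conditions without added stimulus; test concentration not given here.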 The note with it: RPMI8226 myeloma viability, higher = more signal.
The nature of test [16]: JC-1 mitochondrial signal, unstimulated HepG2 cells – cell-based, JC-1 fluorescence, 24 h, 100 nL compound, profiling panel (AID 1167). Further: test concentration not given here. The note with it: HepG2 mitochondrial potential, higher = more signal.
Test [17] is described as follows: JC-1 mitochondrial signal, unstimulated adipocytes – cell-based, JC-1 fluorescence, 3T3-L1 adipocytes, 24 h, 100 nL compound, profiling panel (AID 1168). Further: test concentration not given here. The settings on record: JC-1 mitochondrial fluorescence, higher = more signal, called active from +8 up or from −8 down.
Test [18] can be described thus: JC-1 mitochondrial signal, unstimulated myeloma cells – cell-based, JC-1 fluorescence, RPMI8226, 24 h, 100 nL compound, profiling panel (AID 1169). Further: test concentration not given here. The note with it: JC-1 mitochondrial potential fluorescence, higher = more signal.
Test [19] in a line: JC-1 mitochondrial signal, unstimulated MM1S myeloma – cell-based, JC-1 fluorescence, 24 h, 100 nL compound, profiling panel (AID 1170). Further: test concentration not given here. The settings on record: MM1S mitochondrial potential, higher = more signal.
A short description of test [20]: resazurin metabolic signal in A549 cells – cell-based, resazurin fluorescence, 24 h, PK04 Diversity Set, profiling panel (AID 1171). Further: test concentration not given here. The note with it: A549 viability, higher = more signal, called active from +8 up or from −8 down. On the technique in general: Resazurin is reduced to fluorescent resorufin, in cell work by metabolically active cells.

The source made the active and inactive calls.

Chain of NADPH oxidase 4 (Homo sapiens) (Q9NPH5 whole entry, looked up): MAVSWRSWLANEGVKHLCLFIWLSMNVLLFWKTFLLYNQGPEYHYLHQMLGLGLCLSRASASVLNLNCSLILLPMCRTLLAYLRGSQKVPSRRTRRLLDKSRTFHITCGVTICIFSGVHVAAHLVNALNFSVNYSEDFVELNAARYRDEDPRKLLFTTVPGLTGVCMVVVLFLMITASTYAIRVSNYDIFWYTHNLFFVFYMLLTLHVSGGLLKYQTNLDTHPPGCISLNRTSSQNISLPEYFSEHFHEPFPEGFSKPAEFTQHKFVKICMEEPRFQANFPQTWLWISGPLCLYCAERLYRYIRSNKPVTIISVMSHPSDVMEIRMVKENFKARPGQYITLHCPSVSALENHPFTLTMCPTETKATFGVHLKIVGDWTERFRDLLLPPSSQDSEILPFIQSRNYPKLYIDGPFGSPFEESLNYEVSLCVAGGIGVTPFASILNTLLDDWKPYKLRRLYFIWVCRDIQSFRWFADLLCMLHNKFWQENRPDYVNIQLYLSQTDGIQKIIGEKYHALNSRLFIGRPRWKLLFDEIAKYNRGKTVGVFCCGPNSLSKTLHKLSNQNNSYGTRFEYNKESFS

Consider `CC(=O)c1ccc(C(O)C2C=CC3C(=O)NC(=O)C3N2Nc2ccc(Cl)cc2Cl)cc1` (stereo not given), for which the z-score is -2.32 (inactive) in [1]; 2.38 (inactive) in [3]; 0.738 (inactive) in test [4]; 1.15 (inactive) in [5]; 1 (inactive) in [6]; -0.497 in test [7]. In addition, the z-score in test [8] was -0.826 (inactive); in test [9] it was -5.81 (inactive); in test [10] it was -3.8; in test [11], -0.807; in test [12], -0.458; in [13], -1.28. The z-score in [14] is -0.124; in test [15] it was -0.344; in test [16] it was -0.976; in test [17], -1.4 (inactive); in [18], 0.574; in test [19], 0.863. In [20], the z-score is -0.743 (inactive). For the same compound, the composite z-score in test [2] came out at 0.0267.

As to `CCOC(=O)C1=CC[C@@H](c2ccccc2Cl)N(S(=O)(=O)c2ccc(C)cc2)[C@H]1c1cccc(OC)c1`, the z-score is -1.44 (inactive) in test [1]; 1.23 (inactive) in [3]; 1.16 (inactive) in test [4]; 0.106 (inactive) in test [5]; 0.362 (inactive) in [6]; -0.401 in test [7]. The z-score was 0.78 (inactive) in test [8]; 0.238 (inactive) in test [9]; 0.113 in test [10]; -0.698 in test [11]; -1.56 in test [12]; -0.467 in [13]. Also, the z-score in test [14] was -0.744; in test [15], 0.688; in test [16] it was 0.405; in test [17], -1.39 (inactive); in test [18] it was 0.702; in test [19], -0.539. For the same compound, the z-score in test [20] is 0.219 (inactive). In test [2], this compound showed a composite z-score of 0.0082.

With `CCC(CC)C(O)C1C=CC2C(=O)N(C)C(=O)C2N1N1CCCCC1` (stereo not given), the z-score was -1.65 (inactive) in test [1]; 1.41 (inactive) in [3]; 0.787 (inactive) in test [4]; 0.156 (inactive) in [5]; 0.729 (inactive) in test [6]; -1.17 in [7]. In addition, the z-score in test [8] was -0.893 (inactive); in test [9] it was -1.17 (inactive); in test [10], -1.35; in test [11], -0.0236; in test [12], -0.505; in [13], -0.502. Moreover, the z-score was -0.651 in test [14]; -0.521 in test [15]; -1.34 in test [16]; -0.115 (inactive) in [17]; 0.153 in test [18]; -0.557 in test [19]. Also, the z-score in [20] is 0.0051 (inactive). The composite z-score in test [2] was 0.361.

With `C=CCC(OC(C)=O)[C@@H]1[C@@H](N(Cc2ccc(-c3cccc(C(F)(F)F)c3)o2)C(=O)Cc2ccc(F)cc2)c2cc(OCCCO)ccc2N1C(=O)c1ccc2ccccc2n1` (stereo not given in full), the z-score in test [1] was -0.994 (inactive); in test [3], 1.53 (inactive); in [4], -0.0905 (inactive); in test [5], -0.592 (inactive); in test [6], 0.0644 (inactive); in [7] it was -0.47. Also, the z-score in [8] was 0.249 (inactive); in [9], 0.919 (inactive); in [10] it was 1.13; in test [11] it was 0.0993; in test [12], 0.639; in [13] it was 0.722. Also, the z-score in test [14] is -0.911; in test [15], -0.733; in test [16], 2.09; in [17] it was 0.484 (inactive); in [18] it was -0.134; in [19] it was 0.143. For the same compound, in test [20], the z-score was 0.14 (inactive). The compound also gave a composite z-score in [2] of -0.024.

As to `O=C1OCCC=C[C@H]2OC34C=CCN(CCN5CCOCC5)C(=O)[C@H]3N(CCCO)C(=O)[C@@H]4C12` (stereo not given in full), the z-score in test [1] is 0.274 (inactive); in test [3], 0.377 (inactive); in test [4], -1.35 (inactive); in [5] it was 0.901 (inactive); in test [6] it was -1.73 (inactive); in test [7], 0.41. Also, the z-score is -0.433 (inactive) in test [8]; -1.97 (inactive) in test [9]; -0.183 in test [10]; 0.531 in test [11]; 0.473 in test [12]; 0.127 in [13]. Besides, the z-score was -0.0305 in test [14]; -0.0605 in test [15]; -0.338 in test [16]; 1.33 (inactive) in test [17]; 0.398 in [18]; -0.139 in test [19]. Besides, in test [20], the z-score was -0.784 (inactive). In addition, in [2], the composite z-score was -0.0464.

In the case of `C=C(COC)/C(=C/C[C@@H](OC(C)=O)c1ccccc1OCCO)c1cc(C(=O)OC)ccc1OC`, the z-score was 0.0999 (inactive) in test [1]; 17.2 (active) in [3]; 2.52 (inactive) in test [4]; 1.68 (inactive) in test [5]; 1.04 (inactive) in test [6]; -0.0651 in test [7]. The z-score in test [8] is 0.857 (inactive); in [9] it was -0.16 (inactive); in test [10] it was -1.46; in test [11], 1.2; in test [12], -2.49; in [13], 0.5. For the same compound, the z-score in test [14] is -3.3; in [15], -0.866; in test [16], 0.751; in test [17] it was 0.00709 (inactive); in test [18], -0.338; in test [19], -0.875. The z-score in test [20] is 0.368 (inactive). The composite z-score in test [2] amounted to 0.0945.

With `CC(c1ccccc1)C(O)C1C=CC2C(=O)N(c3ccccc3)C(=O)C2N1Nc1ccc(C#N)cc1` (stereo not given), the z-score in [1] is 1.16 (inactive); in [3], 14 (active); in [4], 1.58 (inactive); in test [5] it was 0.832 (inactive); in test [6], 0.264 (inactive); in [7] it was 1.38. In addition, the z-score in test [8] is -1.9 (inactive); in test [9] it was -4.04 (inactive); in [10] it was -2.65; in test [11] it was 1.71; in test [12], -0.582; in test [13], 1.49. Further, the z-score in [14] is 0.401; in test [15] it was -0.0442; in [16], -0.372; in test [17] it was 0.0393 (inactive); in [18], -0.0416; in [19], 0.222. In [20], the z-score was 0.413 (inactive). Besides, the composite z-score in test [2] is 0.379.

Consider `C=CCN1C(=O)[C@]2(O[C@H](CCO)[C@@H]([Si](C)(C)c3ccc(OC)cc3)[C@@H]2C)c2ccccc21`, for which the z-score in [1] was -1.95 (inactive); in [3] it was 11.9 (active); in test [4] it was 2.43 (inactive); in [5], -2.63 (inactive); in test [6] it was 1.19 (inactive); in [7], -0.613. The z-score in test [8] is -0.536 (inactive); in test [9], -0.0158 (inactive); in [10], -1.23; in test [11] it was -3.94; in test [12], -0.448; in [13], -4.62. The z-score in test [14] was -2.7; in test [15], -4.37; in [16], -3.42; in [17], -0.0442 (inactive); in test [18] it was -1.18; in test [19], -2.21. For the same compound, the z-score in test [20] is -1.83 (inactive). This compound also gave a composite z-score in test [2] of -0.33.

Take `O=C1NC(=O)C2C1C=CC(C(O)c1ccc(F)cc1)N2Nc1ccccn1` (stereo not given): the z-score was -1.99 (inactive) in [1]; 1.02 (inactive) in test [3]; 1.23 (inactive) in test [4]; -0.02 (inactive) in test [5]; 0.753 (inactive) in test [6]; -0.727 in test [7]. The z-score in test [8] is -1.01 (inactive); in test [9], -2.92 (inactive); in test [10] it was -2.12; in test [11], -1.12; in [12], -0.182; in test [13], 0.417. Besides, the z-score in test [14] is -0.416; in test [15] it was -0.395; in test [16], -1.53; in test [17], -0.311 (inactive); in test [18], 0.734; in test [19], 0.247. Further, the z-score in test [20] was -1.11 (inactive). This compound also came in with a composite z-score in test [2] of 0.0378.

Source of the values: PubChem BioAssay.
